# What was measured:
# DDX1 = DDX1 (UniProt Q92499); experiment: cross-linking mass spectrometry; conditions: DSS, purified complex
# RTCB = RTCB (UniProt Q9Y3I0); experiment: cross-linking mass spectrometry; conditions: DSS, purified complex
# Chain of RTCB (Q9Y3I0 whole entry): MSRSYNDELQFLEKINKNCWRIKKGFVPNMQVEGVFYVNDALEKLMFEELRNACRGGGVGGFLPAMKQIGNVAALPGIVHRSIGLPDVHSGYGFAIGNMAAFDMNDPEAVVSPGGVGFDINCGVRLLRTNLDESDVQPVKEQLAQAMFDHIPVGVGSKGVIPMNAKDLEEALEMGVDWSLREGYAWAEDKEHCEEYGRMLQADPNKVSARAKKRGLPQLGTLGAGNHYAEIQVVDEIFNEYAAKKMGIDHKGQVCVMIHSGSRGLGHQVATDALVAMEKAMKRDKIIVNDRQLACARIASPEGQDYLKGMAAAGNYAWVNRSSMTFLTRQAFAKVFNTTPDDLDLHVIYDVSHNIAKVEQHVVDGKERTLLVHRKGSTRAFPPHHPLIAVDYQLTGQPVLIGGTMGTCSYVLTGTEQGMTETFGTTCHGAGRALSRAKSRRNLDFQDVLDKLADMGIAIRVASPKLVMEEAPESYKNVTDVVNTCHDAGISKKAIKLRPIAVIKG
# Chain of FAM98B (Q52LJ0 whole entry): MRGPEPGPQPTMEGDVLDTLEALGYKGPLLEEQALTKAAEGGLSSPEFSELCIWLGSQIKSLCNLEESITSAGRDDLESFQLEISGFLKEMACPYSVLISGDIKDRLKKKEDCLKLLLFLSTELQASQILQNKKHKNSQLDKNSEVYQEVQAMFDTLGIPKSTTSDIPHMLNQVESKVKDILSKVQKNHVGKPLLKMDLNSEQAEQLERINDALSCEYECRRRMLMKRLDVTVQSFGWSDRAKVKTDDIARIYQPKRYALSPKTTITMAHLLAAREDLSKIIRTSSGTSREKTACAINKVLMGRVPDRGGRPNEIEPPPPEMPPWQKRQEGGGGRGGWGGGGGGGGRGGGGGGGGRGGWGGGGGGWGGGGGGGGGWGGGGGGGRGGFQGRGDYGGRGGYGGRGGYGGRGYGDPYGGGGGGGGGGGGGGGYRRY
# Chain of DDX1 (Q92499 whole entry): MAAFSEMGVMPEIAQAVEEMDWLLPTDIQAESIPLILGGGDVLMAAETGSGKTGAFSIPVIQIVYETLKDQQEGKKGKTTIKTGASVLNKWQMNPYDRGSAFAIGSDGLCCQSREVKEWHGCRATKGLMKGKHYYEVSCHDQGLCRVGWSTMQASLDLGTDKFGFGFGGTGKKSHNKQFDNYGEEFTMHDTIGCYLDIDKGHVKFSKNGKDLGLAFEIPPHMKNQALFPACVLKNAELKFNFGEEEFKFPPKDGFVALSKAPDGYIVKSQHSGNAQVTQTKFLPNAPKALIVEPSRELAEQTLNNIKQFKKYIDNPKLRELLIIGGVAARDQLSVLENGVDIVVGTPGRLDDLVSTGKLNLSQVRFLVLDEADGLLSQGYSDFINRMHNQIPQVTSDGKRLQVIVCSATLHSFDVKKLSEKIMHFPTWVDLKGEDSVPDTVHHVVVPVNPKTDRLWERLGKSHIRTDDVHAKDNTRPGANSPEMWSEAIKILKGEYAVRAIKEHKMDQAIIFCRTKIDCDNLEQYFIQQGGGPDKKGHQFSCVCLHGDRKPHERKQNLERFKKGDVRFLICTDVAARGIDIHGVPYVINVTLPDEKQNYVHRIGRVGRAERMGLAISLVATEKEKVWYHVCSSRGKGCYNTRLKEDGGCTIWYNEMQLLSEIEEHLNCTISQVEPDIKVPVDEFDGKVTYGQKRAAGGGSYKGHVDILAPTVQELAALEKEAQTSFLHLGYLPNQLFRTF
substance,measurement,setting,value
"FAM98B, Q52LJ0",cross-linked residues,DDX1,K245 - K693
same,cross-linked residues,RTCB,K280 - K245
